Assay results published in PubChem BioAssay (NCI).
“And” between values parts separate entries of the source, which are not always exact repeats. Equal entries are not always repeated. Compounds without any hit were thinned out: in the full panel of roughly 83,000, 20% have a hit.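 The endpoint reported here, percent growth, reads 100 for growth as untreated, 0 for no net growth and -100 for all cells dead.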 The source made the active and inactive calls. Rule for the calls: active = growth percent below 10; inactive = the rest.

Assays:
Assay in all cases: NCI-60 one-dose screen, 48 h (100 = growth as untreated, 0 = no growth, -100 = all killed)
HCT-15 colon = conditions: 10 µM
HT29 colon = conditions: 10 µM
SNB-75 CNS = conditions: 10 µM
SNB-19 CNS = conditions: 10 µM
U251 CNS = conditions: 10 µM
PC-3 prostate = conditions: 10 µM
SK-MEL-5 melanoma = conditions: 10 µM
UACC-62 melanoma = conditions: 10 µM unless noted
LOX IMVI melanoma = conditions: 10 µM
SK-MEL-28 melanoma = conditions: 10 µM

Measured: growth

N#CCc1ccccc1
inactive: HCT-15 colon 102% | HT29 colon 114% | SNB-75 CNS 105% | SNB-19 CNS 98.6% | U251 CNS 95.8% | PC-3 prostate 96.9% | SK-MEL-5 melanoma 99.4% | UACC-62 melanoma 102% | LOX IMVI melanoma 94.1% | SK-MEL-28 melanoma 106%

O=[N+]([O-])/C=C/c1ccc([N+](=O)[O-])cc1
-16.5% (active) and 87.8% (inactive): U251 CNS
inactive: SNB-75 CNS 48.7% and 90.1% | SNB-19 CNS 72.6% and 96.2% | PC-3 prostate 43.4% and 92% | SK-MEL-5 melanoma 97.9% | UACC-62 melanoma 71.5% and 81.1% | SK-MEL-28 melanoma 82.2% and 103%
-90.1% (active) and 70% (inactive): LOX IMVI melanoma
-30.1% (active) and 12.6% (inactive): HCT-15 colon
-46.8% (active) and 72.9% (inactive): HT29 colon

CC[C@@]1(O)C[C@H](OC2CC(N(C)C)C(O)C(C)O2)c2c(cc3c(c2O)C(=O)c2c(O)ccc(O)c2C3=O)[C@H]1C(=O)OC (stereo partly specified)
active: HCT-15 colon -43% | HT29 colon -20.5% | SNB-75 CNS -88% | SNB-19 CNS -36.9% | U251 CNS -90.8% | PC-3 prostate -57.4% | SK-MEL-5 melanoma -100% | LOX IMVI melanoma -85.1%

COc1ccc2c(ccc3oc([N+](=O)[O-])cc32)c1
active: HCT-15 colon 5.1% | HT29 colon -8.59% | SNB-75 CNS -68.5% | SNB-19 CNS 5.8% | U251 CNS -8.64% | PC-3 prostate 9.56% | SK-MEL-5 melanoma -80.4% | UACC-62 melanoma -60.2% | LOX IMVI melanoma -35.9% | SK-MEL-28 melanoma -39.6%

O=C1C(=O)c2ccccc2-c2ccccc21
active: HCT-15 colon -69.5% | HT29 colon -16.1% | SNB-75 CNS -100% | SNB-19 CNS -78.6% | U251 CNS -87.8% | PC-3 prostate -47% | SK-MEL-5 melanoma -95.7% | LOX IMVI melanoma -58.5% | SK-MEL-28 melanoma -91.2%

NC(=O)c1cc([N+](=O)[O-])c(Cl)c([N+](=O)[O-])c1
active: HT29 colon -7.93%
inactive: HCT-15 colon 45.5% | SNB-75 CNS 98.6% | SNB-19 CNS 107% | U251 CNS 69.4% | PC-3 prostate 62.2% | SK-MEL-5 melanoma 107% | LOX IMVI melanoma 24.7% | SK-MEL-28 melanoma 118%
